Hit rate of the full screen: of about 320,000 compounds, about 2,100 (0.66%) were called active. Another 53% or so got no clear call; they are omitted. Calls come from the whole dose curve; as a rule, active = well fitted inhibition curve with a large enough effect in the signal ratio, with a control signal flat (not every such curve was filed as active); inconclusive = small, poorly fitted or top-dose-only effect, or effect the other way, or a change in a side signal; inactive = flat fitted curve, though single readings scatter; the % refers to the signal ratio. The sample as a whole holds a higher share of actives than the screen did.
Potency is the fitted concentration of half-maximal effect.

The nature of this experiment: qHTS Assay for Lipid Storage Modulators in Drosophila S3 Cells.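 For cell number change: cells counted by Cell Tracker Red CMTPX staining in the red channel.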 For lipid storage change, negative = inhibition: % is set by controls: 0 for no effect and ±100 for the full control effect. To be noted: BODIPY lipid droplet fluorescence, 18-24 h, cells fed with added oleic acid; cell number change: measured here: cell count max response; series mostly up to 46.1 µM; lipid storage change, negative = inhibition: at the top concentration. The essentials: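 Drosophila S3 cells loaded with oleic acid (400 uM, as added) and compounds at several concentrations; lipid droplets imaged by 488-nm laser-scanning cytometry, 500–530 nm intensity and object ratio to cell channel. Percent activity normalized to 20 uM Triacsin C.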
(qHTS replaces the single test concentration by a dilution series.)
For the compound `CNc1nc(N)nc(-c2cc(Cl)ccc2OC)n1`, the “lipid storage change, negative = inhibition” value is 22.3% (inactive) and the cell number change was -0.358%.
For `CN(C)CCCCOc1ccccc1-c1ccccc1`, in that order: -7.9% (inactive) and -4.23%.
As for `C/C(=C/Cc1c(O)cc2oc(C)cc(=O)c2c1O)COC1OC(CO)C(O)C(O)C1O` (configuration not stated), the compound was called inactive and the cell number change was found to be 6.97%.
In the case of `CCC(C)(C)NC(=O)CN(C(=O)c1csnn1)c1cccc2c1CCCC2`, the “lipid storage change, negative = inhibition” value was -4.03% (inactive) and the cell number change was found to be -10.5%.
For `O=C(Nc1cccc(C(F)(F)F)c1)c1ccc(-n2cncn2)nc1`, in that order: -0.0627% (inactive) and 5.24%.
Consider `CCOC(=O)c1c(-c2ccccc2)csc1NC(=O)CSc1nc(N)cc(N)n1`, for which the “lipid storage change, negative = inhibition” value was 13.1% (inactive) and the cell number change turned out to be 11.6%.
As for `Cc1ccc(S(=O)(=O)NCc2ccco2)cc1C`, the Potency was 10.3 µM (active) and the cell number change was -8.6%.
For `COc1ccc(NC(=O)c2cc(S(=O)(=O)N3CCCCC3)ccc2OC)cc1`, the “lipid storage change, negative = inhibition” value was -28.8% (inactive) and the cell number change is -15.6%.
In the same order, the values of `O=C(O)CCCCCN1C(=O)/C(=C/c2ccncc2)SC1=S` are -21.5% (inactive) and 8.67%.
On to `CCCCN(C(=O)c1nn(C)c(=O)c2ccccc12)c1c(N)n(CC(C)C)c(=O)[nH]c1=O`, for which the “lipid storage change, negative = inhibition” value is 6.7% (inactive) and the cell number change stood at 3.88%.
Turning to `Cc1cc(C)cc(C(=O)Nc2ccc(NC(=O)c3cccs3)cc2)c1`, the “lipid storage change, negative = inhibition” value is -11% (inactive) and the cell number change was 17.7%.
On to `CCN(CC)C(=O)CSc1nnc(-c2ccco2)n1Cc1ccco1`, for which the “lipid storage change, negative = inhibition” value is 13.9% (inactive) and the cell number change was -5.34%.
As to `CCOCCCn1c(SCc2nc3ccccc3s2)nc2ccccc2c1=O`, the Potency is 3.66 µM (active) and the cell number change stood at -21.8%.
Turning to `COc1ccc(OC)c(S(=O)(=O)NC2CC2)c1`, the “lipid storage change, negative = inhibition” value is -1.21% (inactive) and the cell number change is -2.27%.
For the compound `CCOC(=O)C1(Cc2cccc(Cl)c2)CCCN(C(=O)c2cc(C)on2)C1` (configuration not stated), the “lipid storage change, negative = inhibition” value was -14.8% (inactive) and the cell number change was 6.36%.
`COc1ccc2c(CCNC(N)=S)c[nH]c2c1`: the “lipid storage change, negative = inhibition” value was 2.34% (inactive) and the cell number change is 9.98%.
For `C#CCNC(=O)C1=C[C@@H](c2coc3ccccc3c2=O)C[C@@H](OCCCCO)O1`, in that order: -3.82% (inactive) and 6.85%.
For the compound `Cc1ccc(N=Cc2ccc(O)cc2O)cc1F`, the “lipid storage change, negative = inhibition” value was 28.9% (inactive).
As for `C/C(=N/N=C1/NC(=O)CC(C(=O)Nc2ccccc2)S1)c1cccs1` (configuration not stated), the “lipid storage change, negative = inhibition” value is 0.841% (inactive) and the cell number change amounted to 1.13%.
In the case of `Cc1ccc(C(C)C)c(OCC(=O)NNC(=O)C(C(C)C)N2C(=O)c3ccccc3C2=O)c1` (configuration not stated), the Potency was 16.4 µM (active) and the cell number change was -20.9%.
For the compound `Cc1ccc(CSc2nc3ccccc3c(=O)n2C)cc1`, the Potency was 16.4 µM (active) and the cell number change is 10.9%.
Consider `COc1ccc(C(=O)Nc2ccccc2N2CCN(C(=O)c3ccccc3)CC2)cc1Br`, for which the Potency was 14.6 µM (active) and the cell number change is -6.04%.
On to `CCOC(=O)CC(/C(C)=N\O)c1ccccc1` (configuration not stated), for which the “lipid storage change, negative = inhibition” value was 2.03% (inactive) and the cell number change was -0.923%.
In the same order, the values of `CC(=O)Nc1ccc(S(=O)(=O)N2CCN=C2SCc2cccnc2)cc1` are -0.0501% (inactive) and -0.745%.
Turning to `CCCCC(=O)Nc1ccc(C(=O)N2CCN(C)CC2)cc1`, the “lipid storage change, negative = inhibition” value is 13.2% (inactive).
As to `CC1(C)CC(N2CCOCC2)=CC(=[N+]2CCOCC2)C1`, the “lipid storage change, negative = inhibition” value was -5.61% (inactive) and the cell number change is 3.66%.
As to `COc1ccc(CNC(=O)C(c2ccccc2F)N(C(=O)c2csnn2)C2CC2)cc1` (configuration not stated), the “lipid storage change, negative = inhibition” value was 16.9% (inactive) and the cell number change is 9.27%.
In the case of `CC(C)(C)n1ncc2c(=O)n(Cc3c(F)cccc3Cl)cnc21`, the “lipid storage change, negative = inhibition” value is 0.516% (inactive) and the cell number change amounted to 4.75%.
As to `CCOc1ccc(NC(=O)CN(C)C(=O)c2ccc(COc3ccccc3)o2)cc1OCC`, the compound was classed as inactive and the cell number change is 24.1%.
Turning to `CCN(CC)C(=O)c1cccc(NC(=O)CC23CC4CC(CC(C4)C2)C3)c1`, the Potency was 0.231 µM (active) and the cell number change was found to be 17.9%.
On to `Cc1cccc(NC(=O)Cn2c(=O)n(CCC(=O)NC3CCCC3)c(=O)c3ccccc32)c1`, for which the compound was called inactive.
In the case of `Cc1ccccc1OCCC(=O)Nc1ccccc1C(=O)N1CCCCC1`, the Potency was 5.8 µM (active) and the cell number change is -4.28%.
Consider `COc1cc(/C=C/c2noc(-c3ccccc3O)n2)ccc1OC(C)=O`, for which the “lipid storage change, negative = inhibition” value is -1.96% (inactive) and the cell number change came out at 8.42%.
For the compound `O=C(Cn1cccc1C(=O)c1ccccc1)NCCCN1CCOCC1`, the “lipid storage change, negative = inhibition” value was 4.62% (inactive) and the cell number change was -0.598%.
As for `CC1Cc2ccccc2N1C(=O)c1cc2cccnc2n(C)c1=O` (configuration not stated), the outcome was inactive and the cell number change is 1.02%.
For `O=C(N/N=C/c1ccsc1)c1ccc2c(c1)OCO2`, the “lipid storage change, negative = inhibition” value is 20% (inactive) and the cell number change is 17%.
As to `Cn1c(CC(=O)NCCO)c(Sc2ccccc2)c2ccccc21`, the compound was called inactive and the cell number change was -10.3%.
As for `CCOC(=O)C1=C(C)NC(C)=C(C(=O)OCC)C1C`, the “lipid storage change, negative = inhibition” value was 15.9% (inactive) and the cell number change is 8.56%.
Consider `Cc1cc(C)cc(NC(=O)CSc2ccc(-c3ccccn3)nn2)c1`, for which the “lipid storage change, negative = inhibition” value is -5.08% (inactive) and the cell number change is 2.31%.
Consider `CSc1ccc(S(=O)(=O)N2CCC(C(=O)NCc3ccncc3)CC2)cc1`, for which the “lipid storage change, negative = inhibition” value was -5.08% (inactive) and the cell number change is 19.2%.
`O=C(c1ccc(-c2ccccc2)c(F)c1)C1CCCN(CCCn2cccn2)C1` (configuration not stated): the “lipid storage change, negative = inhibition” value is -9.68% (inactive) and the cell number change is 2.71%.
For `CN(CCCC1CCCC1)C(=O)c1cc(COc2ccc(F)cc2F)on1`, the “lipid storage change, negative = inhibition” value was -23.9% (inactive) and the cell number change came out at 15.8%.
Turning to `Cc1cc2c(cc1S(=O)(=O)Nc1cccc(C)c1C)n(C)c(=O)c(=O)n2C`, the Potency is 9.2 µM (active) and the cell number change is -26.2%.
For the compound `Cc1cc(NC(=O)C(C)SCC(=O)OC(C)C(=O)Nc2ccccc2C)no1` (configuration not stated), the “lipid storage change, negative = inhibition” value is 27.6% (inactive) and the cell number change is 31.1%.
In the same order, the values of `O=C(N[C@@H](Cc1ccccc1)C(=O)OCc1ccccc1)c1nc[nH]c1C(=O)NC(c1ccccc1)c1ccccc1` are 3.83% (inactive) and 11.4%.
